Compound activity as filed in PubChem BioAssay.
DAX1 inh-1 = blocks DAX1 repression of SF-1 activated StAR promoter; inhibition, % at 6.8 µM; AID 652010; 370,000 compounds, 1.1% hits; HEK293T StAR-luciferase reporter, SF-1/DAX-1 repression relief;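 active means inhibition above the mean over all tested compounds plus 3 SD, cut at about 3.6% in these data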;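 further: higher inhibition means more luminescence from relief of DAX-1 repression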
ssDAF-12 act = activators of S. stercoralis DAF-12 nuclear receptor | AID 652126 | activation, % at 6.8 µM | 370,000 compounds, 1% hits | HEK293 ssDAF-12/GRIP1 lit1-tk-luc reporter, luminescence; % of 3 µM dafachronic acid response;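 active means activation above the mean over all tested compounds plus 3 SD, cut at about 0.9% in these data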
hgDAF12 agonist = activates the H. glycines DAF-12 receptor ligand-binding domain; activation, % at 6.8 µM; HEK293 GAL4-hgDAF12 UAS-luciferase reporter, agonist luminescence; normalized to butyrate control; 370,000 compounds, 1.8% hits; AID 687014;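 active means activation above a cutoff set at the mean of all screened compounds plus 3 SD, cut at about 10% in these data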
DAX1 inh-2 = inhibitors of human orphan nuclear receptor DAX1 (NR0B1); HEK293 Gal4-DAX1 luciferase reporter, luminescence; 340,000 compounds, 0.99% hits; AID 504766; inhibition, % at 6.75 µM; P51843;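 active means inhibition above the mean over all tested compounds plus 3 SD, cut at about 4.2% in these data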;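 further: inhibition shows as a rise in luminescence from relieved DAX1 repression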
Target sequence (P51843 207-470 limits assumed): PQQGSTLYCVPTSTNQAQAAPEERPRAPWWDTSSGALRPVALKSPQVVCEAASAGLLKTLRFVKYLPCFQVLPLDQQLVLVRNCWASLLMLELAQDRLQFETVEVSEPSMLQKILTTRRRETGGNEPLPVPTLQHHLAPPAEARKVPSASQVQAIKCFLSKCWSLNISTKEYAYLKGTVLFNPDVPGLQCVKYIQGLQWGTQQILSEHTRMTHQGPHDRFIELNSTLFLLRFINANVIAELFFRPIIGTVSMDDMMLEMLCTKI
hcDAF12 agonist = activates DAF-12 receptor from parasite H. contortus | HEK293 hcDAF-12 lit1-tk-luc reporter, luminescence; 0% DMSO, 100% Δ7-dafachronic acid | activation, % at 6.8 µM | 370,000 compounds, 1.4% hits | AID 652067;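 active means activation above the mean of all tested compounds plus 3 SD, cut at about 5.5% in these data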
Of the large screens only hits and unclear results are named; the others gave an inactive call. Rows were chosen to be rich in hits. Some 4.1% of all compounds tested hit in one or more screens of this group.

Cn1c(O)c(N=Nc2ccc(F)cc2)c2ccccc21	hcDAF12 agonist 5.6
COc1ccccc1OCCC(=O)OCCN1C(=O)c2ccccc2C1=O	none
Cc1ccc(Cl)cc1N1CCN(C(=O)C2CCC(=O)N2C(C)C)CC1 (stereo unspecified)	ssDAF-12 act 1.7
Cc1ccc(NC(=S)Nc2cccc3ccccc23)cc1	ssDAF-12 act 1.0
Cc1ccc(C)c(OCC(=O)OCc2csc(CC(=O)Nc3ccccc3C)n2)c1	none
CCCc1cc(=O)oc2cc(OCC(=O)N3CCC(C(N)=O)CC3)ccc12	DAX1 inh-2 6.3
Cc1ccc(C2CCN(C(=S)NC(C)(C)C)C2)cc1 (stereo unspecified)	DAX1 inh-2 5.6
CC(C)(C)S(=O)(=O)c1cnc2c(-c3ccsc3)cnn2c1N	none
CCCOC1CCCN(C(=O)CCc2nnc(Cc3cccc(C)c3)o2)C1 (stereo unspecified)	hgDAF12 agonist 11
Cc1nn(-c2ccccc2)c(N)c1N=O	none (no result: DAX1 inh-2)
O=C(NCC(c1ccco1)N1CCCC1)c1ccccc1Sc1ccc(C(F)(F)F)cc1[N+](=O)[O-] (stereo unspecified)	ssDAF-12 act 1.1
Nn1c(SCC(=O)Nc2ccc(OCc3ccccc3)cc2)nnc1-c1cc(-c2ccc(Cl)cc2)n[nH]1	none (no result: DAX1 inh-2)
O=S1(=O)c2ccc(Br)cc2OC[C@H](Cc2ccccc2)N1Cc1cn(Cc2ccc(F)cc2)nn1	none (no result: DAX1 inh-2)
CCn1c(SCC(=O)Nc2ccc(C(=O)OC)cc2)nnc1-c1cccc(Cl)c1	none (no result: DAX1 inh-2)
CC(=O)Nc1sc(N/N=C\c2ccccc2)nc1-c1cccs1	ssDAF-12 act 1.7, hcDAF12 agonist 6.2
O=S1(=O)CCOCCCN1Cc1cccc(C(F)(F)F)c1	none
CCOc1ccc(/C=N/Nc2nc(C)cs2)c(O)c1	DAX1 inh-2 4.5
Cc1cc2nn(-c3cccc4ccccc34)nc2cc1N	none
O=C(Cc1c[nH]c2ccccc12)Nc1ccc(Nc2cccnc2)c(-c2ccc(F)c(F)c2)c1	none (no result: DAX1 inh-2)
Cn1c(O)c(N=NC(=O)Cc2c[nH]c3ccccc23)c2ccccc21	none
Cc1ccc(Nc2c(-c3ccc(C)o3)nc3cnccn23)cc1	hgDAF12 agonist 12
CCOC(=O)C(c1nc2ccccc2[nH]1)n1c(-c2ccccn2)nc2ccccc21 (stereo unspecified)	hcDAF12 agonist 6.5 (no result: DAX1 inh-2)
Nc1nc2nn(-c3ccccc3)nc2c(=O)[nH]1	none
O=C(NCCc1cccs1)C1CC(c2ccccc2[N+](=O)[O-])=NO1 (stereo unspecified)	hcDAF12 agonist 5.8
COCCNC(=O)COC(=O)CSCc1nc2ccccc2s1	hcDAF12 agonist 5.8
CCOc1ccccc1NC(=S)N(CCC(C)C)C1CCN(C(C)=O)CC1	DAX1 inh-2 4.7
CC(C)(C)S(=O)(=O)N1C[C@@H]2CC(=O)C=C2[C@H]1CCO	none (no result: DAX1 inh-2)
COc1ccc(C(C(=O)Nc2ccc(F)cc2)N2CCN(CC(=O)N3CCCC3)CC2)cc1 (stereo unspecified)	DAX1 inh-1 4.2 (no result: DAX1 inh-2)
CN1CCCC1CCSc1ncccc1-c1nc2ccccc2[nH]1 (stereo unspecified)	none (no result: DAX1 inh-2)
O=C(NCCc1ccccc1)c1ccccc1NC(=O)C1CCCO1 (stereo unspecified)	DAX1 inh-1 4.3, hgDAF12 agonist 11, hcDAF12 agonist 5.6
CCC(=O)Oc1ccc(-c2nc(-c3cccnc3)no2)cc1	hgDAF12 agonist 11
CCOc1ccc(N(CC(=O)N/N=C(\C)c2cccc(NC(C)=O)c2)S(=O)(=O)c2ccccc2)cc1	none
NS(=O)(=O)c1ccc(NC(=O)c2cccc(N3C(=O)c4ccccc4C3=O)c2)cc1	none
COc1ccccc1CCC[C@H](CCS(=O)(=O)C(C)C)CC1CCCCC1	none (no result: DAX1 inh-2)
CCNS(=O)(=O)c1ccc(CCC(=O)N2CCCC2)cc1	DAX1 inh-2 5.1
CC1CN(c2nc3ccccc3nc2SCC(=O)N2CCN(S(=O)(=O)c3ccc(F)cc3)CC2)CC(C)O1 (stereo unspecified)	none (no result: DAX1 inh-2)
CC(=O)Nc1ccc(C=NNc2nnc(NN=Cc3ccc(NC(C)=O)cc3)c3ccccc23)cc1	none
Cc1nn(CC(=O)OC(C)C(=O)Nc2ccccc2[N+](=O)[O-])c(C)c1[N+](=O)[O-] (stereo unspecified)	ssDAF-12 act 3.5
Cc1nnc(SCC(=O)N2CCN(C(=O)c3ccco3)CC2)n1C	DAX1 inh-2 4.7
Cc1cc(N=Nc2ccccc2)cc(C)c1NC(=O)C(F)(F)F	DAX1 inh-2 5.1
CC(C)(C)c1ccc(C(=O)Nc2ccc(F)cc2)s1	hcDAF12 agonist 6.3
O=C1CCN(C(=O)c2ccc(Cl)cc2)N1	none
COc1ccc(F)cc1S(=O)(=O)n1nc(C)cc1C	none
O=C1C2C3c4ccccc4C(c4ccccc43)C2C(=O)N1c1nc(-c2ccccc2)cs1 (stereo unspecified)	none
COC(=O)Cc1[nH]c(=O)[nH]c1C(=O)OC	DAX1 inh-2 4.6
CN(C)C(=O)c1cccc(-c2cnc3cccnn23)c1	none (no result: DAX1 inh-2)
O=C(CNS(=O)(=O)c1cccs1)N1CCN(c2ncccn2)CC1	none (no result: DAX1 inh-2)
CN(Cc1nccn1C)C(=O)c1ccc2nc(Cc3ccccc3F)oc2c1	hgDAF12 agonist 13
CC(C)C[C@@H](NC(=O)OC(C)(C)C)C(=O)N1O[C@]23C=C[C@]14C[C@@H](O)CC[C@]4(C)C2CC[C@]1(C)[C@@H]([C@H](C)/C=C/[C@H](C)C(C)C)CC[C@H]13 (stereo partly specified)	none (no result: DAX1 inh-2)
N#CCC(=O)N/N=C\c1ccccc1OC/C=C/c1ccccc1	DAX1 inh-1 4.3
CN(C)c1ccc(/C=N/NC(=O)c2sccc2-n2cccc2)cc1	hgDAF12 agonist 11
CSc1ccc(C(c2c(C(=O)O)[nH]c3ccccc23)c2c(C(=O)O)[nH]c3ccccc23)cc1	hcDAF12 agonist 5.6
CCCN1CCCCC(NC(=O)OC(C)(C)C)C1=O (stereo unspecified)	none (no result: DAX1 inh-2)
Cc1cccc(C2c3[nH]c4ccccc4c3CCN2C(=O)c2cc(C(C)C)nc(N)n2)n1 (stereo unspecified)	none
Cc1ccc(S(=O)(=O)CCC(=O)OCC(=O)N2CCc3ccccc32)cc1	none
CC(=O)Nc1ccc(Nc2nc3ccccc3nc2NS(=O)(=O)c2ccc(Cl)c([N+](=O)[O-])c2)cc1	none
CCOC(=O)c1[nH]c2ccccc2c1NC(=S)Nc1ccccc1	ssDAF-12 act 2.0, hcDAF12 agonist 6.0
O=C(/C=C/c1ccco1)Nc1nnc(-c2ccco2)s1	none
COc1ccc(OC)c(C=Nc2ccccc2-c2nc3ccccc3[nH]2)c1	hgDAF12 agonist 12
O=C(NCc1cccnc1)c1ccc2sc([C@@H]3O[C@H](CO)[C@H](O)[C@H](O)[C@H]3O)nc2c1	ssDAF-12 act 0.9 (no result: DAX1 inh-2)
CC(C)[C@H](NC(=O)Cc1ccccc1)C(=O)OCc1cc(=O)n2c(n1)sc1ccccc12	ssDAF-12 act 1.1
CCN(CC)CCNC(=O)/C(=C/c1cn(C)c2ccccc12)NC(=O)c1ccc(OC)c(OC)c1	DAX1 inh-2 5.2
CC(=O)c1cccc(Nc2nc(-c3cccnc3)cs2)c1	none
O=C1Nc2ccc(F)cc2C12Nc1ccccc1-c1nnc(SCc3ccccc3)nc1O2 (stereo unspecified)	hcDAF12 agonist 5.6
Clc1cccc(NCc2ccccc2)n1	DAX1 inh-2 4.9
C[C@@H]1ON(C)[C@H]2C[C@H]3c4[nH]c5c(-c6ccc(Cl)cc6)cccc5c4CCN3C(=O)[C@@H]12	none (no result: DAX1 inh-2)
CCc1noc(C)c1C(=O)Nc1nc2ccc(F)cc2s1	DAX1 inh-1 3.9
O=C(NNC(=O)C1CC=CCC1)c1ccccc1Br (stereo unspecified)	none
